Data on 16 molecules can be found in PubChem BioAssay (NCI).

This is part of a sample that, as a whole, favours compounds with a hit. Of some 83,000 tested, about 20% had one in any assay.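 96-well plates, one dose, 48 hours. Percent growth reported; active if below 10.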 A number with no mark means an inactive call. The source made the active and inactive calls.

Among the test systems are DU-145 prostate; K-562 leukemia; MALME-3M melanoma; MDA-MB-231 breast; RXF 393 renal; SF-268 CNS; SF-295 CNS; SF-539 CNS; UACC-257 melanoma; M14 melanoma.
Common to all, as to test: NCI-60 one-dose screen, 48 h (100 = growth as untreated, 0 = no growth, -100 = all killed)
Holding throughout (conditions): 10 µM unless noted

On to `COc1ccc2c(c1)sc1nc(-c3ccc(N(C)C)cc3)cn12`, for which the growth with DU-145 prostate is 103%; in the test on K-562 leukemia, 80%; in the test on MALME-3M melanoma, 112%; in the test on MDA-MB-231 breast it was 122%; in the test with RXF 393 renal, 114%; in the test with SF-268 CNS, 93.1%. Also, the growth in the test with SF-295 CNS was 98.7%; in the test with SF-539 CNS, 99.4%; with UACC-257 melanoma, 95.8%; in the test on M14 melanoma, 103%.

Consider `Cc1ccc(NC(=O)c2sc3nc4c(cc3c2N)C(=O)CCC4)cc1`, for which the growth in the test on DU-145 prostate is 96.4%; with K-562 leukemia, 53.1%; in the test with MALME-3M melanoma, 89.1%; in the test with MDA-MB-231 breast, 78%; with RXF 393 renal it was 108%; in the test with SF-268 CNS, 110%. Moreover, the growth in the test on SF-295 CNS was 47.1%; in the test with SF-539 CNS it was 93.5%; with UACC-257 melanoma it was 74%; in the test with M14 melanoma it was 85.3%.

For `O=C(CNC(=O)c1cccc2ccccc12)Nc1ccccc1Oc1ccc(O)cc1`, the growth with DU-145 prostate was 19.5% [5 µM]; in the test with K-562 leukemia it was 9.54% [5 µM] (active); in the test with MALME-3M melanoma, 57.9% [5 µM]; in the test on MDA-MB-231 breast, 47.7% [5 µM]; in the test with RXF 393 renal it was -2.89% [5 µM] (active); with SF-268 CNS, 51.7% [5 µM]. In addition, the growth is 6.5% [5 µM] (active) with SF-295 CNS, -11% [5 µM] (active) in the test with SF-539 CNS, 76.7% [5 µM] in the test with UACC-257 melanoma and 9.58% [5 µM] (active) with M14 melanoma.

On to `O=C1NC(=O)/C(=C/c2ccc(Cl)cc2Cl)N1`, for which the growth in the test on DU-145 prostate is 117%; with K-562 leukemia, 104%; in the test on MALME-3M melanoma, 100%; in the test on MDA-MB-231 breast it was 110%; in the test with RXF 393 renal, 120%; in the test with SF-268 CNS it was 103%. Also, the growth in the test on SF-295 CNS was 114%; in the test with SF-539 CNS, 103%; in the test with UACC-257 melanoma it was 108%; with M14 melanoma it was 121%.

As to `O=C1C=CC(=O)N1c1ccccn1`, the growth was 111% in the test with DU-145 prostate; 94.5% in the test with K-562 leukemia; 124% in the test on MALME-3M melanoma; 102% in the test on MDA-MB-231 breast; 126% in the test with RXF 393 renal; 99.1% with SF-268 CNS. For the same molecule, the growth was 105% in the test on SF-295 CNS, 99.8% with SF-539 CNS, 105% in the test with UACC-257 melanoma and 105% in the test with M14 melanoma.

`NC(=O)c1cc(Br)cc(Br)c1NS(=O)(=O)c1ccccc1`: the growth was 110% in the test with DU-145 prostate; 122% in the test on K-562 leukemia; 94.1% in the test on MALME-3M melanoma; 88.1% in the test with MDA-MB-231 breast; 104% in the test with RXF 393 renal; 108% with SF-268 CNS. Further, the growth in the test with SF-295 CNS is 98.2%; with SF-539 CNS, 98.6%; in the test with UACC-257 melanoma, 131%; with M14 melanoma it was 101%.

Turning to `CC(C)N(Cc1ccccc1)c1c(S)ssc1=S`, the growth with DU-145 prostate was 10.7%; in the test with K-562 leukemia it was 15.1%; in the test with MALME-3M melanoma it was -4.76% (active); in the test with MDA-MB-231 breast, 2.92% (active); in the test on RXF 393 renal, -17.4% (active); with SF-268 CNS, 28.8%. The growth is -5.63% (active) in the test with SF-295 CNS, 2.54% (active) in the test with SF-539 CNS, 5.96% (active) in the test on UACC-257 melanoma and 17.6% in the test on M14 melanoma.

`O=C(CNC(=O)c1cccc2ccccc12)Nc1ccccc1Cc1ccccc1`: the growth in the test on DU-145 prostate was 48.4% [5 µM]; in the test with K-562 leukemia, 12.3% [5 µM]; in the test with MALME-3M melanoma, 46.8% [5 µM]; in the test on MDA-MB-231 breast, 64.1% [5 µM]; in the test with RXF 393 renal, 47.2% [5 µM]; in the test on SF-268 CNS, 48.6% [5 µM]. Moreover, the growth is 17.1% [5 µM] with SF-295 CNS, 26.7% [5 µM] in the test with SF-539 CNS, 25.4% [5 µM] in the test with UACC-257 melanoma and 10.6% [5 µM] in the test on M14 melanoma.

As for `N#Cc1c(-c2ccccc2)cc(-c2ccccc2)n(CCCCCCC(=O)O)c1=O`, the growth with DU-145 prostate was 116%; in the test on K-562 leukemia, 94.3%; in the test on MALME-3M melanoma it was 94.5%; in the test on MDA-MB-231 breast, 94.8%; with RXF 393 renal it was 92.7%; with SF-268 CNS, 97.8%. Moreover, the growth in the test with SF-295 CNS is 94.1%; in the test on SF-539 CNS, 97.4%; in the test on UACC-257 melanoma, 109%; in the test on M14 melanoma, 101%.

Turning to `Cc1sc2nc(N3CCCCC3)[nH]c(=O)c2c1C`, the growth is 111% with DU-145 prostate; 91.2% in the test on K-562 leukemia; 100% in the test with MALME-3M melanoma; 99.4% in the test with MDA-MB-231 breast; 101% with RXF 393 renal; 98% in the test on SF-268 CNS. For the same molecule, the growth with SF-295 CNS was 97%; in the test on SF-539 CNS, 97.9%; in the test on UACC-257 melanoma, 89.1%; in the test on M14 melanoma, 98.8%.

As to `CCOC(=O)C(Br)=P(c1ccccc1)(c1ccccc1)c1ccccc1`, the growth in the test on DU-145 prostate was 124%; in the test with K-562 leukemia, 105%; in the test with MALME-3M melanoma, 94.3%; with MDA-MB-231 breast, 92.6%; in the test on RXF 393 renal, 79.9%; with SF-268 CNS it was 120%. Besides, the growth is 110% in the test on SF-295 CNS, 101% with SF-539 CNS, 98.9% in the test on UACC-257 melanoma and 111% in the test with M14 melanoma.

In the case of `C/C(=C\CCc1ccsc1)CC/C=C(\C)CCCN1CCSCC1`, the growth was 96.6% in the test with DU-145 prostate; 61.9% in the test with K-562 leukemia; 98.4% in the test with MALME-3M melanoma; 85.9% in the test on MDA-MB-231 breast; 98.1% in the test on RXF 393 renal; 103% with SF-268 CNS. Moreover, the growth in the test on SF-295 CNS is 82%; in the test on SF-539 CNS, 89.9%; in the test with UACC-257 melanoma, 94.6%; with M14 melanoma, 96.2%.

As to `CSc1nc2nc3c(c(-c4ccc(C)cc4)c2c(=O)[nH]1)CN(C)C/C3=C\c1ccc(C)cc1`, the growth in the test on DU-145 prostate was 99.4%; in the test with K-562 leukemia, 103%; with MALME-3M melanoma, 120%; in the test with MDA-MB-231 breast, 86.3%; in the test with RXF 393 renal it was 109%; in the test with SF-268 CNS it was 90.9%. Besides, the growth in the test with SF-295 CNS is 111%; in the test with SF-539 CNS, 124%; with UACC-257 melanoma, 79.7%; in the test on M14 melanoma it was 104%.

On to `COc1ccc(-c2nc3sc4c(c3c(=O)[nH]2)CCCCCC4)cc1`, for which the growth in the test with DU-145 prostate was 66.6%; in the test on K-562 leukemia it was 17.8%; with MALME-3M melanoma it was 8.18% (active); in the test on MDA-MB-231 breast, 52.6%; with RXF 393 renal it was 28.4%; in the test with SF-268 CNS, 48.6%. The growth in the test on SF-295 CNS was 43.6%; in the test with SF-539 CNS, 65.1%; in the test with UACC-257 melanoma it was 64%; in the test with M14 melanoma, 33.7%.

On to `CC1c2ccccc2-c2ccccc2N1C` (stereo not given), for which the growth with DU-145 prostate is 110%; with K-562 leukemia it was 88.3%; in the test with MALME-3M melanoma it was 99.4%; with MDA-MB-231 breast, 97.4%; in the test with RXF 393 renal, 116%; with SF-268 CNS, 105%. For the same molecule, the growth in the test on SF-295 CNS was 109%; in the test on SF-539 CNS, 50.2%; in the test with UACC-257 melanoma it was 114%; with M14 melanoma, 106%.

Consider `Oc1ccc(/C=N/Nc2nc3ccccc3s2)c(O)c1`, for which the growth was 32.4% in the test with DU-145 prostate; 30% in the test on K-562 leukemia; 52.4% in the test on MALME-3M melanoma; 41.9% in the test with MDA-MB-231 breast; 53.9% in the test with RXF 393 renal; 21.6% with SF-268 CNS. Also, the growth is 36.4% in the test with SF-295 CNS, 34.5% in the test with SF-539 CNS, 37.4% in the test with UACC-257 melanoma and 27.1% in the test with M14 melanoma.
